Consider 89 sequences from the supplement of paper PMC11417369.

Over roughly 25,000 sequences, “ln(normalized median fluorescence intensity)” has its median near 9.7; the highest 2% begin near 11. For the sample, the highest values were picked, then their nearest neighbours and some sequences at random.

The test system of the test is PfAP2-HC AP2 domain (GST-tagged). The test can be described thus: gcPBM binding intensity (ln(normalized median fluorescence intensity)); higher = stronger DNA binding. An outline of the steps: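 Alexa488 anti-GST antibody, scanned at 488 nm, detected GST-tagged P. falciparum DNA-binding domains that had been expressed in E. coli and incubated for 1 h on an Agilent 4 × 180k array. The array carried primer-extended double-stranded 36-bp intergenic genomic probes and negative controls. Binding intensity is the highest Masliner-normalised natural-log median intensity across replicate spots of either orientation of each probe.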
In the case of GTGGTTATATATTAAGTGCATATTATAATTTTAAAC, the “gcPBM binding intensity (ln)” value was determined as 9.52.
The value for “CCAACATGCCCACGCACACACAAAAAAAGCATGCAT [CACACA_site4217]” was 10.
The value for “AAACAATTTAGACATACACACAAAAATAATATTATA [CACACA_site384]” was 10.3; that for “ATAAATAAAGGACACACACACACACTAATAAAAAAA [CACACA_site8840]” was 11.4; that for “GGATATAACAAACACACACACACATATATATATATT [CACACA_site4141]” was 11.2.
The value for “AAAAAAAAAGATCACACACACATAAATATAAACAAA [CACACA_site5285]” was 10.9; that for “TGTATATTTGTTGTTACACACATATATTTTTTTTTT [CACACA_site128]” was 9.86; that for “CATACATATAAACACACACACACACCCACCCACAAA [CACACA_site8059]” was 10.6.
For the sequence “TTAATTACATGTAATTGTACTTAATTATAAGACATT [XGTACX_site464]”, the “gcPBM binding intensity (ln)” value was determined as 9.52.
The value for “TTTTAAGAAAAAAAATGTACACATGAAAATAGTGAA [XGTACX_site5898]” was 9.5.
The value for “AAGAAAATTAACCCATGTACTTATGTAGATAGCAAG [XGTACX_site1049]” was 9.87; that for “GTTTACATTTTAAGAAGTACAAAATTTATGGTTAAA [XGTACX_site450]” was 9.42; that for “AACAAACACGGACACACACACACACTAGAATGATTA [CACACA_site5364]” was 10.7.
The value for “AATCCTTACAGACACACACACACGAATAAATAAAAA [CACACA_site480]” was 10.6.
As to “ACTTGTAAGAAACACACACACACACCCATATATATA [CACACA_site796]”, the “gcPBM binding intensity (ln)” value was 11.5.
The value for “TATACGCAGAAACACACACACAAAAAAAAAAAAAAA [CACACA_site427]” was 10.5; that for “AAAACAAACAGACACACACACATATTTATATTTATA [CACACA_site7681]” was 11; that for “CATAGATACATACACGCACACACATATATATATATA [CACACA_site13]” was 10.3.
The value for “AAATATATATACCACACACACATACCTCTATTTGTA [CACACA_site1854]” was 11.1.
Consider “ACCCATAAAAAGGATACACACACACCCACCCATATA [CACACA_site8205]”, for which the “gcPBM binding intensity (ln)” value is 10.6.
The value for “CATTTGCACACGCACACACACATAAAAAGAAAAATA [CACACA_site6297]” was 11.1; that for “AAAAAAAAAAAACATACACACATACATACAGATATA [CACACA_site4681]” was 10.1.
For the sequence “TATTTTTCTTTTTAAAAATATATCACATGAACATTA [XGTACX_negctrl_site183]”, the “gcPBM binding intensity (ln)” value came to 9.39.
As for “TATAAGCAAAAACACACACACATATATATATATATA [CACACA_site3804]”, the “gcPBM binding intensity (ln)” value was 10.2.
The value for “AATAAACATAAATACACACACAAAAAAAAAAACATA [CACACA_site4396]” was 10.3; that for “ATTAGTGACATTATTACACACAAAAGAAAACAGAAA [CACACA_site3984]” was 9.99; that for “ACAAAAAAAATAAGCACACATATATATATATATATA [CACACA_site816]” was 9.91.
On to “AATTTAACCACTAAAAGTACACACATATATACATAT [XGTACX_site8352]”, for which the “gcPBM binding intensity (ln)” value amounted to 10.1.
The value for “ATCCATTATTTTTGTTGTACGGGTAACTTTAAAAAG [XGTACX_site2226]” was 9.5; that for “TTTTTTTAAAGAATTATCATAAAATGATTGCATCAT [XGTACX_negctrl_site141]” was 9.34.
The value for “AAAAGAAAATAAGAAACACACAAAAATATATAAAAA [CACACA_site3697]” was 9.99; that for “TTTTTAAAAATATACACACACAGATATTATAGATAT [CACACA_site6511]” was 10.1; that for “ATAATATATATATAAACACACAAAAAAAATTATATA [CACACA_site1534]” was 9.86.
The value for “AAAATATAATATAATGCACACATAAAAAAAAAAAAA [CACACA_site7989]” was 9.84.
For “AAGAAAAAAAAAATTACACACTGCGGACATACACAA [CACACA_site4838]”, the “gcPBM binding intensity (ln)” value came to 9.98.
On to “ATTTTTTCTTTTTTTTTTCCGTTTTTTTGGACATTT [CACACA_negctrl_site1174]”, for which the “gcPBM binding intensity (ln)” value is 9.75.
The value for “TACATACATACATACACACACACATATATATATATA [CACACA_site42]” was 10.2.
The value for “GTAATACACAGACACACACACATACACATATTTATA [CACACA_site7313]” was 10.5; that for “AGAAGCATACATCAAGCACACACACCCACACCCACA [CACACA_site8014]” was 11.4; that for “GACAATAAAAAGAAAAGTACATATATAAATTAACCA [XGTACX_site7858]” was 9.65.
Consider “GATACAGATGGACACACACACATACATAAATACATA [CACACA_site5833]”, for which the “gcPBM binding intensity (ln)” value stood at 11.3.
As to “CTTATATAATTCGATAGTACATATTTTTATATATAT [XGTACX_site4045]”, the “gcPBM binding intensity (ln)” value amounted to 9.68.
The value for “TATATATATATGTGTACACATTTGTCAGATTATATA [CACACA_site4813]” was 9.79.
The value for “ATTATATATGTATGGTGTACTAAGAATATTTTTTTA [XGTACX_site1950]” was 9.55; that for “TATGGAATAAATTTATCCATACATCTTATAACATAT [XGTACX_negctrl_site500]” was 9.63; that for “AAAAAAAAAAAAAACACACACATATAAATATAAATA [CACACA_site6972]” was 10.4.
The value for “CATTTGCCCAGGCACACACACATAAAAAGAAAAATA [CACACA_site356]” was 10.2; that for “ACAAGAATACACCACGCACACACACTAGAGAAAAAA [CACACA_site9276]” was 11.6; that for “TATTTTTAATATTTTGCATGCAGTATTTTATAAAAT [TGCATGCA_site250]” was 9.52.
Regarding “GAATATTAAACAAACACACACACATATATATATATA [CACACA_site3382]”, the “gcPBM binding intensity (ln)” value worked out at 10.7.
The value for “CAAAAGGATATGCACACACACACACGGATATTTATA [CACACA_site7099]” was 11.4; that for “TAAATAAATAAAAAAACACACATATAAATATAAATA [CACACA_site7815]” was 9.93.
The value for “TTTCTTTTTCGATATACACACTGTATGTGTCTAAAA [CACACA_site6054]” was 9.95; that for “AAGATTTGAAAAAATACACACAATAAAAAAATAAAA [CACACA_site3281]” was 10.1; that for “TTGTTTATTTGTAAAGCTAACAAGAAATGTGAATAT [CACACA_negctrl_site931]” was 9.51.
The value for “AATATATGGTTTCATGATATAAAATTCAATTTAATG [GTGCAC_negctrl_site610]” was 9.51; that for “GTATCTCATTATTCGTGTACTAAACACATAAAAATA [XGTACX_site2262]” was 9.58.
As for “TACAAACAAACACATAGCAATATATGTTATCAAAAA [XGTACX_negctrl_site1]”, the “gcPBM binding intensity (ln)” value stood at 9.81.
Consider “AATATAAAAATGTTTACACACACACGGAAATATATT [CACACA_site7226]”, for which the “gcPBM binding intensity (ln)” value stood at 10.3.
The value for “CTAAAATACGAACACACACACACATATAAATAAATA [CACACA_site7872]” was 11.2; that for “TACACGCATGGACACACACACACACCCATATATATA [CACACA_site4522]” was 11; that for “AATAAATATAAAAATGCACACACACTAATAAAAAAA [CACACA_site8201]” was 11.4.
The value for “ATATTGACAGGAAAAATTTTCTTTGAATCTTTAAAA [CACACA_negctrl_site1191]” was 9.29; that for “GTTATAGAAGCATTCACACACACACGGACATACACA [CACACA_site6801]” was 10.7.
Turning to “TAATTTTTTTTTTTTTTTTTTGTACTTCATTTTTAT [CACACA_negctrl_site1395]”, the “gcPBM binding intensity (ln)” value was 9.58.
The value for “CACACGCACGGACACACACACATATAAAATCTATAT [CACACA_site6428]” was 11.1; that for “ATATATAATATTTATTGTACTATTTTATTTTTATAA [XGTACX_site705]” was 9.62; that for “TTTAATTCTTATATTTGTACAGATTCATAATTAAAT [XGTACX_site7465]” was 9.41.
The value for “AATATTTAATTCAACACACATACATATTTATTAAAA [CACACA_site2342]” was 9.99; that for “AAAAAAAAAAGAAACACACACATATATATATAGAAT [CACACA_site1777]” was 10.3.
For the sequence “TATTATATCTTATATGTATATTCCCACAAATTATAT [GTGCAC_negctrl_site362]”, the “gcPBM binding intensity (ln)” value worked out at 9.59.
The value for “TTTTTAATTAACTTTGTAAACTTATATATATATATA [TGCATGCA_negctrl_site311]” was 9.6; that for “CTAAGAAAAAATAAAGCACACAAATATTTTAAAAAC [CACACA_site9094]” was 9.93.
The value for “AGTATACATATATATACACACACACCGATATATATA [CACACA_site8357]” was 10.4; that for “TATTAATTTTTTTTTTTTTTTTTTTTTTTTTTTTTT [CACACA_negctrl_site1329]” was 9.26; that for “ATGTAACACATATTTGGTACAGATAGATAAAAGTAT [XGTACX_site8291]” was 9.87.
In the case of “AAAAAAAAAAAACACACACACACACCCATACATACA [CACACA_site707]”, the “gcPBM binding intensity (ln)” value is 11.4.
The value for “TCATTTCACAAACACACACACACAATATATTTCCTT [CACACA_site3905]” was 10.3.
The value for “TAAATAAATTTATACACACACACACCCATATATATA [CACACA_site849]” was 10.9.
With “TATATAAAGAAACACACACACACCTTATAATTATTA [CACACA_site4062]”, the “gcPBM binding intensity (ln)” value was determined as 11.2.
The value for “ATATACATTAAATGAACACACATAAATAAATTACAT [CACACA_site2852]” was 9.89; that for “TTATTTATTCTATGTGCATGTTATTTTTTTTTTTCG [TGCATGCA_site262]” was 9.73.
The value for “AAAAAAAAAAAAAACACACACACAAATACAAATACA [CACACA_site414]” was 11.5; that for “AAAAAAAAAAAAAACACACACATATATATATATATA [CACACA_site1891]” was 10.4.
As for “CATATAAATAAATACACACACACACGCCTTATAATT [CACACA_site7830]”, the “gcPBM binding intensity (ln)” value was 11.6.
With “CATATATAATAATATTGTACATATATAATAATAATA [XGTACX_site3338]”, the “gcPBM binding intensity (ln)” value was found to be 9.69.
The value for “AATATTATATTTTATTGTACTAATAAAAATATATGC [XGTACX_site5435]” was 9.43; that for “AAAAATTTCATATTCACACACAAAAAAAAAAAATAT [CACACA_site1592]” was 9.96.
The value for TATATATTTTTATGTGTGCACTGTTTCATAAAAGAA was 9.61.
